Experimental data from PubChem BioAssay (NCATS).
Records with an inconclusive call do not appear. Entries that show only a call come without a potency. Calls of active or inactive are those of the source. Unless noted, calls follow the shape of the full dose curve.

System: not listed separately
Test: Validation qHTS assay for inhibitors of Activation Induced Cytidine Deaminase (AID): UDG Counterscreen signal (AID 1347427; active = well fitted curve in the direction sought with a large enough effect; an effect the other way counts as inactive or inconclusive)
Settings: biochemical UDG counterscreen, fluorescence signal; series mostly up to 115 µM
Summary of the method: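 Counterscreen read of UDG activity (2 U/mL, 4/3x) in the FRET deamination format with AID (1 uM, 4/3x), DJC20/DJC23 substrates (250 nM, 4x), 4 h at room temperature. NaOH stop, fluorescence at 560 ex/665 em.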

Q: With `Fc1ccc(C(OCCN2CCN(CCCc3ccccc3)CC2)c2ccc(F)cc2)cc1` as the compound, how does the outcome read?
A: The outcome was “inactive”.

Q: Which outcome does the source give for `O=c1[nH]c2ccccc2n1C1CCN(CCCC(c2ccc(F)cc2)c2ccc(F)cc2)CC1` here?
A: Its outcome is “inactive”.

Q: For `COC[C@H]1OC(=O)c2coc3c2[C@@]1(C)C1=C(C3=O)C2CCC(=O)[C@@]2(C)C[C@H]1OC(C)=O` (stereo partly drawn), which outcome is on record?
A: The outcome was “inactive”.

Molecular target: Single-stranded DNA cytosine deaminase (Homo sapiens) (UniProt Q9GZX7)
Test: Validation qHTS assay for inhibitors of Activation Induced Cytidine Deaminase (AID): AID signal (AID 1347429; active = well fitted curve in the direction sought with a large enough effect; an effect the other way counts as inactive or inconclusive)
Settings: Recombinant AID, FRET ssDNA deamination with UDG, fluorescence; series mostly up to 115 µM
Summary of the method: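 FRET deamination assay: 1 uM AID (4/3x stock) with UDG, compound up to 114 uM, then 250 nM DJC20/DJC23 substrate (4x stock) for 4 hr at room temperature. NaOH added, 30 min; fluorescence read 540/590 nm.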

Single-stranded DNA cytosine deaminase (Homo sapiens), sequence (Q9GZX7 whole entry, looked up): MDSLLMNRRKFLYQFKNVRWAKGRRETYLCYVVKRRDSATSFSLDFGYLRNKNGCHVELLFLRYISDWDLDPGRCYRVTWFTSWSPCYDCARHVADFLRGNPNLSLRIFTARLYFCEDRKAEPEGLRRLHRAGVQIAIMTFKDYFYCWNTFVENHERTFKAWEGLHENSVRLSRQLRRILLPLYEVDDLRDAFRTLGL

Q: With `Fc1ccc(C(OCCN2CCN(CCCc3ccccc3)CC2)c2ccc(F)cc2)cc1` as the compound, how does the outcome read?
A: The outcome was “inactive”.

Q: Which outcome does the source give for `O=c1[nH]c2ccccc2n1C1CCN(CCCC(c2ccc(F)cc2)c2ccc(F)cc2)CC1` here?
A: The outcome was “inactive”.

Q: Which outcome does the source give for `COC[C@H]1OC(=O)c2coc3c2[C@@]1(C)C1=C(C3=O)C2CCC(=O)[C@@]2(C)C[C@H]1OC(C)=O` (stereo partly drawn) here?
A: Its outcome is “inactive”.

System: not listed separately
Test: Primary qHTS for inhibitors of SARS-S pseudo-typed particle cell entry (AID 1479145); also: nearly all actives have a fitted effect of over 45% in size; also: potency is read from the fitted curve at half-maximal effect
Settings: SARS-S pseudotyped particle cell entry, luciferase reporter; series mostly up to 57.1 µM

Q: With `CC(C)=CC1C(C(=O)OCc2cccc(Oc3ccccc3)c2)C1(C)C` (stereo not drawn) as the compound, how does the Potency read?
A: Its Potency is “inactive”.

Q: For `CS(=O)(=O)OCCCCOS(C)(=O)=O`, which Potency is on record?
A: The Potency was “inactive”.

Q: Which Potency does the source give for `CCN(C)C(=O)Oc1cccc([C@H](C)N(C)C)c1` here?
A: The Potency was “inactive”.

Q: For `O[C@@H]1CO[C@H]2[C@@H]1OC[C@@H]2O`, which Potency is on record?
A: Its Potency is “inactive”.

Q: With `C[C@]12CC[C@H]3[C@@H](CCC4=CC(=O)CC[C@@H]43)[C@@H]1CC[C@@H]2OC(=O)CCc1ccccc1` as the compound, how does the Potency read?
A: The Potency was “inactive”.

Q: For `Cc1ccc(S(=O)(=O)NC(=O)NN2CC3CCCC3C2)cc1` (stereo not drawn), which Potency is on record?
A: The Potency was “inactive”.

Q: Which Potency does the source give for `CN1C(CCl)Nc2cc(Cl)c(S(N)(=O)=O)cc2S1(=O)=O` (stereo not drawn) here?
A: The Potency was “inactive”.

Q: For `CN1CCN(C(=O)O[C@H]2c3nccnc3C(=O)N2c2ccc(Cl)cn2)CC1`, which Potency is on record?
A: Its Potency is “inactive”.

Q: Which Potency does the source give for `C=C(C)[C@H]1Cc2c(ccc3c2O[C@@H]2COc4cc(OC)c(OC)cc4[C@@H]2C3=O)O1` here?
A: Its Potency is “inactive”.

Q: With `CC(S)C(=O)NCC(=O)O` (stereo not drawn) as the compound, how does the Potency read?
A: The Potency was “inactive”.

Q: Which Potency does the source give for `CC(C)(C)NCC(O)c1cc(Cl)c(N)c(Cl)c1` (stereo not drawn) here?
A: Its Potency is “inactive”.

Q: With `C[C@H]1O[C@@H](O[C@H]2[C@@H](O)C[C@H](O[C@H]3[C@@H](O)C[C@H](O[C@H]4CC[C@@]5(C)[C@H](CC[C@@H]6[C@@H]5CC[C@]5(C)[C@@H](C7=CC(=O)OC7)CC[C@]65O)C4)O[C@@H]3C)O[C@@H]2C)C[C@H](O)[C@@H]1O` as the compound, how does the Potency read?
A: Its Potency is “inactive”.

Q: Which Potency does the source give for `CC(C)Nc1cccnc1N1CCN(C(=O)c2cc3cc(NS(C)(=O)=O)ccc3[nH]2)CC1` here?
A: Its Potency is “inactive”.

Q: Which Potency does the source give for `O=c1c(O)c(-c2ccc(O)c(O)c2)oc2cc(O)cc(O)c12` here?
A: Its Potency is “inactive”.

Q: Which Potency does the source give for `O=C1CC[C@@]2(O)[C@H]3Cc4ccc(O)c5c4[C@@]2(CCN3CC2CC2)[C@H]1O5` here?
A: Its Potency is “inactive”.

Q: With `Oc1ccc(Cl)cc1Cc1ccccc1` as the compound, how does the Potency read?
A: The Potency was “inactive”.

Q: Which Potency does the source give for `COC(=O)C1=C(C)NC(C)=C(C(=O)OCC(C)C)C1c1ccccc1[N+](=O)[O-]` (stereo not drawn) here?
A: Its Potency is 35.5 µM (active).

Q: For `CCN(CC)CCCC(C)Nc1ccnc2cc(Cl)ccc12` (stereo not drawn), which Potency is on record?
A: Its Potency is “inactive”.

Q: For `O=C(OC1C[C@H]2CC[C@@H](C1)[N+]21CCCC1)C(O)(c1ccccc1)c1ccccc1` (stereo partly drawn), which Potency is on record?
A: The Potency was “inactive”.

Q: Which Potency does the source give for `CC(=O)Nc1cc([As](=O)(O)O)ccc1O` here?
A: The Potency was “inactive”.

Q: With `CN(C)[C@@H]1C(=O)C(C(N)=O)=C(O)[C@@]2(O)C(=O)C3=C(O)c4c(O)cccc4[C@@](C)(O)[C@H]3C[C@@H]12` as the compound, how does the Potency read?
A: Its Potency is “inactive”.

Q: With `O=C1NC(c2ccccc2)(c2ccccc2)C(=O)N1COP(=O)(O)O` as the compound, how does the Potency read?
A: Its Potency is “inactive”.

Q: With `C[C@](N)(Cc1ccc(O)c(O)c1)C(=O)O` as the compound, how does the Potency read?
A: The Potency was “inactive”.

Q: For `O=c1[nH]c2ccccc2n1C1CCN(CCCC(c2ccc(F)cc2)c2ccc(F)cc2)CC1`, which Potency is on record?
A: The Potency was 11.2 µM (active).

Q: With `CC(=O)OCC(CCn1cnc2cnc(N)nc21)COC(C)=O` as the compound, how does the Potency read?
A: The Potency was “inactive”.

Q: For `CN1C[C@H]2c3ccccc3Oc3ccc(Cl)cc3[C@@H]2C1`, which Potency is on record?
A: The Potency was “inactive”.

Q: Which Potency does the source give for `C#CCN(C)[C@H](C)Cc1ccccc1` here?
A: Its Potency is “inactive”.

Q: Which Potency does the source give for `CC(C)(C)CC(C)(C)c1ccc(O)cc1` here?
A: Its Potency is “inactive”.

Q: For `O=[N+]([O-])c1cc([As](=O)(O)O)ccc1O`, which Potency is on record?
A: Its Potency is “inactive”.

Q: For `FC(F)(F)c1cccc(C2=CCN(CCc3ccc4ccccc4c3)CC2)c1`, which Potency is on record?
A: The Potency was “inactive”.

Q: With `Cn1cc(C2=C(c3cn(C4CCN(Cc5ccccn5)CC4)c4ccccc34)C(=O)NC2=O)c2ccccc21` as the compound, how does the Potency read?
A: Its Potency is “inactive”.

Q: Which Potency does the source give for `CN(CCOc1ccc(NS(C)(=O)=O)cc1)CCc1ccc(NS(C)(=O)=O)cc1` here?
A: Its Potency is “inactive”.
